# Laboratory results reported in PubChem BioAssay (NCI).
# The panel holds about 79,000 compounds, 15% with a hit somewhere; the sample as a whole holds those more often. Values without a mark were called inactive. The source made the active and inactive calls. Rule as the data show it: active = growth inhibition above about 70%; inactive = the rest.
# How the values were obtained:
# [1] = NCI Yeast Anticancer Drug Screen. Data for the rad52 strain (AID 147);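 also: 0% = growth of vehicle-treated control cultures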; details: S. cerevisiae rad52 mutant growth inhibition, stronger effect = higher value
# In short: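 DNA repair-defective yeast; compound exposure; growth scored against vehicle controls.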
# [2] = NCI Yeast Anticancer Drug Screen. Data for the wt1 strain (AID 149);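 also: 0% = growth of vehicle-treated wt1 cultures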; details: S. cerevisiae wt1 strain (SPY 50644) growth inhibition, stronger effect = higher value
# In short: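 Measured: growth of wt1 yeast under compound versus vehicle treatment, reported as inhibition.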
# [3] = NCI Yeast Anticancer Drug Screen. Data for the mgt1 strain (AID 153); details: S. cerevisiae mgt1 mutant growth inhibition, stronger effect = higher value
# In short: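 Growth inhibition relative to vehicle controls was scored for the mgt1 yeast strain after compound exposure.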
# [4] = NCI Yeast Anticancer Drug Screen. Data for the rad50 strain (AID 155);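 also: 0% = growth of vehicle-only cultures of the same strain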; details: S. cerevisiae rad50 strain growth inhibition, stronger effect = higher value
# In short: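 Growth of the mutant yeast was measured after compound exposure and referenced to vehicle-treated cultures.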
# [5] = NCI Yeast Anticancer Drug Screen. Data for the mec2-1 strain (AID 157); details: S. cerevisiae mec2-1 strain, stronger effect = higher value
# In short: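 Growth inhibition is read against vehicle-treated controls after compound exposure of the mec2-1 yeast strain, which is defective in DNA damage repair or cell cycle control.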
# [6] = NCI Yeast Anticancer Drug Screen. Data for the rad14 strain (AID 159);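 also: 0% = growth of vehicle-treated control cultures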; details: S. cerevisiae rad14 strain growth inhibition, stronger effect = higher value
# In short: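 Here, inhibition of yeast growth was measured after compound exposure, using a strain with a genetic defect in DNA damage repair and vehicle-treated cultures as the reference.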
# [7] = NCI Yeast Anticancer Drug Screen. Data for the sgs1 mgt1 strain (AID 161);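 also: 0% = growth of cultures given vehicle only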; details: S. cerevisiae sgs1 mgt1 strain, stronger effect = higher value
# In short: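 This yeast growth screen uses a strain with defined DNA-repair lesions; compound-treated growth is compared with vehicle-treated growth.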
# [8] = NCI Yeast Anticancer Drug Screen. Data for the CLN2oe strain (AID 163);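 also: 0% = growth of vehicle-only control cultures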; details: S. cerevisiae CLN2oe strain, stronger effect = higher value
# In short: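 Compound-treated yeast; growth vs vehicle ctrl = % inhibition. Genetically altered strain (cell-cycle control).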
# [9] = NCI Yeast Anticancer Drug Screen. Data for the cln2 rad14 strain (AID 165);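 also: 0% = growth equal to vehicle treated cultures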; details: S. cerevisiae cln2 rad14 strain, stronger effect = higher value
# In short: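 Growth inhibition, relative to vehicle-treated controls, is the read-out. The test organism is a yeast strain with defined genetic alterations, cln2 rad14.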
# [10] = NCI Yeast Anticancer Drug Screen. Data for the bub3 strain (AID 167); details: S. cerevisiae bub3 mutant strain, stronger effect = higher value
# In short: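 Whole-cell yeast assay. The mutant strain was incubated with compounds, and growth inhibition was determined by comparison with vehicle-treated cells.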
# [11] = NCI Yeast Anticancer Drug Screen. Data for the wt2 strain (AID 169);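 also: 0% = growth of vehicle-treated yeast cultures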; details: S. cerevisiae wt2 strain growth inhibition, stronger effect = higher value
# In short: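 Compound exposure of yeast; growth compared with vehicle controls; inhibition reported.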
# [12] = NCI Yeast Anticancer Drug Screen. Data for the mlh1 strain (AID 171);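 also: 0% = growth of vehicle-treated control cultures of the same strain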; details: S. cerevisiae mlh1 strain growth inhibition, stronger effect = higher value
# In short: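 Compounds are applied to a genetically altered yeast strain, and its growth is compared with that of vehicle-treated cultures to give percent inhibition.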
# [13] = NCI Yeast Anticancer Drug Screen. Data for the sgs1 strain (AID 173);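 also: 0% = growth of vehicle-only control cultures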; details: S. cerevisiae sgs1 mutant, stronger effect = higher value
# In short: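 Compounds applied to genetically altered yeast; growth compared with vehicle-treated cultures to give % inhibition.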
# [14] = NCI Yeast Anticancer Drug Screen. Data for the mlh1 rad18 strain (AID 175); details: S. cerevisiae mlh1 rad18 strain growth inhibition, stronger effect = higher value
# In short: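 Cells of a genetically altered yeast strain, deficient in DNA damage repair, were treated with compound. Their growth was then compared with that of vehicle-treated cultures to give inhibition.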
# [15] = NCI Yeast Anticancer Drug Screen. Data for the rad18 strain (AID 177); details: S. cerevisiae rad18 mutant growth inhibition, stronger effect = higher value
# In short: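 Compounds are applied to a repair-deficient yeast strain, and growth is compared with that of vehicle-treated cultures to give percent inhibition.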
# [16] = at 5.0 µM (retest, dose inferred, filed as 0.5)
# [17] = at 50.0 µM (retest, dose inferred, filed as 5.0)
structure (smiles),measurement,setting,value
COc1ccc(N2CN(C)CSC2=S)cc1,growth inhibition,[1]; at 1.2 µM,-27%
same,growth inhibition,[1]; at 3.7 µM,-11%
same,growth inhibition,[1]; at 11.0 µM,-1%
same,growth inhibition,[1]; at 33.0 µM,43%
same,growth inhibition,[1]; at 100.0 µM,72% (active)
same,growth inhibition,[2]; at 1.2 µM,-18%
same,growth inhibition,[2]; at 3.7 µM,-14%
same,growth inhibition,[2]; at 11.0 µM,-22%
same,growth inhibition,[2]; at 33.0 µM,-1%
same,growth inhibition,[2]; at 100.0 µM,58%
same,growth inhibition,[3]; at 1.2 µM,-51%
same,growth inhibition,[3]; at 3.7 µM,-48%
same,growth inhibition,[3]; at 11.0 µM,-36%
same,growth inhibition,[3]; at 33.0 µM,-11%
same,growth inhibition,[3]; at 100.0 µM,61%
same,growth inhibition,[4]; at 1.2 µM,-20%
same,growth inhibition,[4]; at 3.7 µM,3%
same,growth inhibition,[4]; [16],61%
same,growth inhibition,[4]; at 11.0 µM,25%
same,growth inhibition,[4]; at 33.0 µM,63%
same,growth inhibition,[4]; [17],95% (active)
same,growth inhibition,[4]; at 50.0 µM,10.6%
same,growth inhibition,[4]; at 100.0 µM,83% (active)
same,growth inhibition,[5]; at 1.2 µM,-17%
same,growth inhibition,[5]; at 3.7 µM,-29%
same,growth inhibition,[5]; [16],73% (active)
same,growth inhibition,[5]; at 11.0 µM,-22%
same,growth inhibition,[5]; at 33.0 µM,-2%
same,growth inhibition,[5]; [17],96% (active)
same,growth inhibition,[5]; at 50.0 µM,8.85%
same,growth inhibition,[5]; at 100.0 µM,75% (active)
same,growth inhibition,[6]; at 1.2 µM,-24%
same,growth inhibition,[6]; at 3.7 µM,-22%
same,growth inhibition,[6]; at 11.0 µM,-21%
same,growth inhibition,[6]; at 33.0 µM,-11%
same,growth inhibition,[6]; at 100.0 µM,40%
same,growth inhibition,[7]; [16],-20%
same,growth inhibition,[7]; [17],59%
same,growth inhibition,[8]; at 1.2 µM,-23%
same,growth inhibition,[8]; at 3.7 µM,-23%
same,growth inhibition,[8]; at 11.0 µM,-39%
same,growth inhibition,[8]; at 33.0 µM,-9%
same,growth inhibition,[8]; at 100.0 µM,24%
same,growth inhibition,[9]; [16],22%
same,growth inhibition,[9]; [17],59%
same,growth inhibition,[10]; at 1.2 µM,-12%
same,growth inhibition,[10]; at 3.7 µM,-11%
same,growth inhibition,[10]; [16],35%
same,growth inhibition,[10]; at 11.0 µM,-12%
same,growth inhibition,[10]; at 33.0 µM,32%
same,growth inhibition,[10]; [17],83% (active)
same,growth inhibition,[10]; at 100.0 µM,73% (active)
same,growth inhibition,[11]; at 1.2 µM,-25%
same,growth inhibition,[11]; at 3.7 µM,-15%
same,growth inhibition,[11]; at 11.0 µM,-22%
same,growth inhibition,[11]; at 33.0 µM,-7%
same,growth inhibition,[11]; at 100.0 µM,58%
same,growth inhibition,[12]; at 1.2 µM,-53%
same,growth inhibition,[12]; at 3.7 µM,-52%
same,growth inhibition,[12]; at 11.0 µM,-48%
same,growth inhibition,[12]; at 33.0 µM,-3%
same,growth inhibition,[12]; at 100.0 µM,57%
same,growth inhibition,[13]; at 1.2 µM,-43%
same,growth inhibition,[13]; at 3.7 µM,-41%
same,growth inhibition,[13]; at 11.0 µM,-39%
same,growth inhibition,[13]; at 33.0 µM,7%
same,growth inhibition,[13]; at 100.0 µM,71% (active)
same,growth inhibition,[14]; [16],51%
same,growth inhibition,[14]; [17],97% (active)
same,growth inhibition,[14]; at 50.0 µM,56.4%
same,growth inhibition,[15]; at 1.2 µM,-67%
same,growth inhibition,[15]; at 3.7 µM,-64%
same,growth inhibition,[15]; at 11.0 µM,-53%
same,growth inhibition,[15]; at 33.0 µM,-41%
same,growth inhibition,[15]; at 100.0 µM,52%
